Screening data from PubChem.
SW480 rereplic: inducers of DNA re-replication in SW480 colon cancer cells. SW480 DNA re-replication, Hoechst DNA content imaging, 48 h. Potency, µM (doses to about 46.1 µM), without a hit: top-dose re-replication activation, actives largely listed as activators. hit rate 1.8% among 340,000. AID 624297; also: % of control where 0% means no effect; nearly all actives have a fitted effect of over 55% in size
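Treated cells incubate 48 hr (37 C, 5% CO2), are stained 40 min with Hoechst, and nuclear fluorescence is enumerated; a rise in nuclei with high DNA signal marks re-replication.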
VP16 counter: counter-screen for ROR gamma inhibitors: Gal4-VP16 reporter; Drosophila S2 Gal4-VP16 UAS-luciferase, luminescence, 20 h; Potency, µM (series often up to 53.6 µM), for the others: at the highest dose activity, negative = inhibition, actives largely listed as inhibitors; hit rate 3.5% among 310,000; AID 2546;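 also: Gal4-VP16 expression switched on by copper sulfate through the metallothionein promoter; % is scaled to controls: 0 for no effect and ±100 for the full control effect; nearly all actives have a fitted effect of over 50% in size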
MCF10A rerep: DNA re-replication induction in MCF 10a cells. AID 624296. hit rate 2.9% among 350,000. MCF 10A DNA re-replication, Hoechst nuclear intensity, 48 h. Potency, µM (highest dose often 46.1 µM), without a hit: top-dose activity, positive = re-replication, usual class: activators; also: % of control where 0% means no effect; nearly all actives have a fitted effect of over 50% in size
RORg inh: inhibitors of mouse ROR gamma transcriptional activity | P51450 | Drosophila S2 Gal4-RORgamma UAS-luciferase reporter, 20 h | Potency, µM (series often up to 53.6 µM), for inactives: at the highest dose activity change, negative = inhibition, actives largely listed as inhibitors | hit rate 5.4% among 310,000; also: % is scaled to controls: 0 for no effect and ±100 for the full control effect; nearly all actives have a fitted effect of over 60% in size
Target sequence (P51450 whole entry, looked up, the tested form may be a part): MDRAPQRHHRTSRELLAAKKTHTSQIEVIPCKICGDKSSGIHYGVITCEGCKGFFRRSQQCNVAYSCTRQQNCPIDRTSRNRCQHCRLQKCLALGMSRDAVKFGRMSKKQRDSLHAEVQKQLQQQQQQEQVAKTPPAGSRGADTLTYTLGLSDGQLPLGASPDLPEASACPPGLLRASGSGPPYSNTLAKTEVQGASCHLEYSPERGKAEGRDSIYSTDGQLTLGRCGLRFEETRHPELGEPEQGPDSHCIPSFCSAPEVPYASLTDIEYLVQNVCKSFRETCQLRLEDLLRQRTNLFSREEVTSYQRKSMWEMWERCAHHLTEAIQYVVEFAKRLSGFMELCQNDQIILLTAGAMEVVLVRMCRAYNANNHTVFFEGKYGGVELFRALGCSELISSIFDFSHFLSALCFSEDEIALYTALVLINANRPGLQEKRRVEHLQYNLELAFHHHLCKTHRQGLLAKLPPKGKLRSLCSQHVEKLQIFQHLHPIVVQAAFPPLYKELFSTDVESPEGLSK
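A Gal4/UAS one-hybrid system in insect cells: metallothionein-promoter Gal4–ROR gamma fusion plus Photinus luciferase reporter. Copper sulfate 700 uM final, 20 hr ambient incubation, luminescent detection after 10 min with reagent.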
KB-V1 MDR tox: KB-V1 MDR subline cytotoxicity | KB-V1 MDR cells viability, CellTiter-Glo, 72 h | Potency, µM (series often up to 46.1 µM), usual class: cytotoxic | hit rate 3.4% among 400,000 | AID 1347076; also: % is scaled to controls: 0 for no effect and ±100 for the full control effect; nearly all actives have a fitted effect of over 60% in size
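Luminescent ATP read-out (CellTiter-Glo, 10 min) measures survival of drug-selected KB-V1 MDR cells after 72 h, 37 degrees C compound exposure. Medium: phenol-red-free DMEM, 10% FBS. Values from fitted concentration-response curves.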
KB-3-1 tox: kills parental KB-3-1 adenocarcinoma cells. AID 1347075. Potency, µM (doses to about 46.1 µM), hits mostly cytotoxic. KB-3-1 viability, CellTiter-Glo ATP luminescence, 72 h. hit rate 1.4% among 400,000; also: % is scaled to controls: 0 for no effect and ±100 for the full control effect; nearly all actives have a fitted effect of over 60% in size
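KB-3-1 cells, DMEM (no phenol red) + 10% FBS; compound by pin transfer, 72 h, 37 °C. Readout: CellTiter-Glo luminescence after 10 min. Data normalized, curve-fitted.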
Numbers without * were called inactive; i = inactive; u = inconclusive; x = no result given; [ ] = remark or other dose. A selection: hits, their analogues and other compounds. The true share with any hit is near 10%. Calls follow the shape of the dose curve; as a rule, active = well fitted curve in the direction sought with a large enough effect; inconclusive = small, poorly fitted or top-dose-only effect, or another doubt; inactive = no such curve, though single readings can be large; an effect the other way counts as inactive or inconclusive. Potency is read from the fitted curve at half-maximal effect.

SMILES | SW480 rereplic | VP16 counter | MCF10A rerep | RORg inh | KB-V1 MDR tox | KB-3-1 tox
S=c1[nH]nc(-c2ccccc2Cl)n1Cc1ccccc1 | -7% | u | 12% | 2.8µM* | i | i
C[C@@H]1C(c2cccc(Cl)c2)=NN(c2ccc(Br)cc2)[C@H]1C(=O)N1CCOC1=O | 3.3µM* | -12% | u | 17% | i | i
O=C(c1ccc(COc2ccccc2Br)o1)N1N=C(C(F)F)CC1(O)C(F)F (stereo not given) | -51% | u | u | -26% | 23µM* | i
COCCCNC(=O)c1sc2ncnc(N3CCc4ccccc4C3)c2c1C | 21µM* | u | 15µM* | -29% | i | u
CCN(CC)CCNc1ncnc2c1sc1nc(N3CCOCC3)c3c(c12)CC(C)(C)SC3 | -16% | u | -2% | u | i | i
CCOCCCNC(=S)Nc1ccc(S(N)(=O)=O)cc1 | -1% | u | 3% | 30% | i | i
COc1cccc(/C=C/C(=O)c2ccc3c(c2)OCO3)c1OC | u | x | u | x | 23µM* | u
Cc1ccc2nc(NCCCO)nc(-c3ccccc3)c2c1 | u | 2% | u | -20% | u | i
CC(C)C(C(=O)Nc1ccncc1)c1ccc(Cl)cc1 (stereo not given) | u | u | -1% | 13% | i | i
CCCNC(=O)NC1CCCCCCC1 | u | -15% | u | 25% | i | i
CC(C)(C)c1ccc(/C=N/N2C(=O)CSC2=S)cc1 | -13% | u | 15% | 10µM* | i | i
O=C(Nc1cccc(Cl)c1)C1CCCN(S(=O)(=O)c2ccc(F)cc2)C1 (stereo not given) | 10% | -14% | 28% | 19% | 6.5µM* | u
COc1cc(C(C(=O)NC2CCCCC2)N(Cc2cccs2)C(=O)Cc2c[nH]c3ccccc23)cc(OC)c1OC (stereo not given) | -8% | -15% | 7% | 37% | 16µM* | u
COCCCNC(=S)N1CCCN(c2nc3cc(C)c(C)cc3cc2C#N)CC1 | u | -21% | 18µM* | -28% | i | i
Cc1ccc(S(=O)(=O)N(C)c2ccc(OCC(=O)Nc3ccc(C(=O)N(C)C)cc3)cc2)cc1C | -8% | x | 0% | x | i | i
Cc1ccc2nc3sc(C(=O)NCc4ccco4)cc3cc2c1 | x | x | x | x | i | i
S=c1[nH]cnc2scc(-c3ccc(Cl)cc3)c12 | 25% | 1µM* | u | 0.45µM* | u | u
CC(C)CNC(=O)COC(=O)c1c2c(nc3ccccc13)/C(=C/c1cccs1)CC2 | 3.7µM* | u | 3.3µM* | -26% | u | i
CCN(Cc1ccccc1)C(=O)CCS(=O)(=O)c1cc(Br)cc2c1N(C(=O)C1CC1)CC2 | x | x | x | x | i | i
COc1ccc(O)c(/C=N/NC(=O)c2ccc(N3CCCC3=O)cc2)c1 | 2.3µM* | u | 11% | 2.2µM* | i | u
O=C(O)c1ccc(NC(=S)NCc2ccccc2)cc1 | -5% | 7% | -8% | -35% | u | i
CCCc1nc2ccccc2n1CCOc1ccccc1 | 4% | -6% | u | 1% | i | i
C/C(=N\NC(=S)Nc1cccc(C)c1)c1ccccc1 | -8%[9.22 µM] | 7.9µM* | 0% | 1.1µM* | i | i
CCCCn1c(SC(C)C(N)=O)nc2cc(C(=O)OC)ccc2c1=O (stereo not given) | -8% | -14% | 2% | 14µM* | i | i
CCCc1nc2ccccc2n1C(=S)SC | -6% | u | 11% | 11µM* | i | i
SMILES | SW480 rereplic | VP16 counter | MCF10A rerep | RORg inh | KB-V1 MDR tox | KB-3-1 tox
CN(Cc1ccccc1)c1nc2c(c(=O)[nH]c(=O)n2C)n1Cc1ccccc1F | 52% | 10% | -4% | u | i | i
COc1ccccc1CNC(=O)Cc1csc2nc(-c3ccc(Cl)cc3)cn12 | x | x | x | x | i | i
CC(=O)NC(c1cccs1)c1cc(F)c2cccnc2c1O (stereo not given) | u | x | -18% | x | i | 10µM*
C/C(=N\NC(=O)CCc1ccccc1)c1ccc(Br)cc1 | u | -4% | 0% | 21% | i | i
O=C(O)c1cc(/C=C/c2ccc(N3CCOCC3)cc2)nc2ccccc12 | 1% | 5µM* | 7% | 6.3µM* | 10µM* | i
CCc1ccc(CN(C)C(=O)c2cc(COc3cccc4cnccc34)on2)cc1 | -10% | u | 21µM* | -10% | i | u
COc1cccc(NC(=O)C2CCN(S(=O)(=O)c3cccc4nonc34)CC2)c1 | x | x | x | x | i | i
CCCN1CCN(CCNC(=O)Nc2ccc(OC)cc2OC)CC1 | x | x | x | x | i | i
Nc1ccccc1C(=O)NNc1ncc(C(F)(F)F)cc1Cl | 5.8µM* | 1µM* | 15µM* | 0.79µM* | u | i
CN[C@@H](CO)C(=O)NC[C@H]1O[C@@H](n2cnc3c(=O)[nH]c(N)nc32)[C@H](O)[C@@H]1O | x | x | x | x | i | i
Nc1ccc(-c2nc3ccc(N)cc3o2)cc1 | 2% | 11µM* | 5% | u | i | i
O=Nc1ccc(NO)cc1 | x | 0% | x | 3% | x | x
c1ccc(CCSc2nccn2-c2ccccc2)cc1 | 3% | -6% | 3% | 10µM* | i | i
N#Cc1ccc2c(c1)C[C@]1(c3ccsc3)Oc3c(c(=O)oc4ccccc34)C2O1 | x | -4%[10 µM] | x | u | x | x
COc1cc(/C=C/c2nc3ccccc3nc2/C=C/c2cc(OC)c(OC)c(OC)c2)cc(OC)c1OC | x | x | x | x | i | u
COc1ccc(C(=O)NNC(=S)NC(=O)/C=C/c2cccs2)cc1 | u | -4% | 0% | u | u | u
CN(C)CCCN=c1cc(-c2ccccc2)oc2ccc(Cl)cc12 | 5% | -21% | 20% | u | u | u
CC1=C(C(=O)Nc2ccc(C)cc2C)C(CC(C)C)n2nc(SCc3ccccc3C)nc2N1 (stereo not given) | x | x | x | x | u | i
COc1cccc(NC(=O)c2oc3ccccc3c2NC(=O)C(C)(C)C)c1 | u | u | 26µM* | 0% | i | i
COc1cc2c(=O)n(Cc3ccccc3Cl)c(=O)n(CC(=O)Nc3ccccc3)c2cc1OC | x | x | x | x | i | i
C=CCNC1=C2C[C@@H](C)C[C@H](OC)[C@H](O)[C@@H](C)/C=C(\C)[C@H](OC(N)=O)[C@@H](OC)/C=C/C=C(\C)C(=O)NC(=CC1=O)C2=O | x | -4%[10 µM] | x | u | x | x
Cc1cc(-c2ccccc2)c2c(=O)n(-c3ccccc3)[nH]c2n1 | -11% | 17% | 0% | -32% | i | u
